# Laboratory results taken from PubChem BioAssay AID1508633 (National Center for Advancing Translational Sciences (NCATS), 2021).
# Records with an inconclusive call do not appear. Values without a mark were called inactive. Calls of active or inactive are those of the source. Calls come from the whole dose curve; as a rule, active = well fitted inhibition curve with a large enough effect; inconclusive = small, poorly fitted or top-dose-only effect; inactive = no such curve, though single readings can be large or run the other way. Where a SMILES comes first, the peptide text is derived from it. [ ]: non-standard residue; d: D form. The star is where a group is joined. Cbz = O=C(OCc1ccccc1)*; Nva = CCC[CH](N)C(=O)O
# Test system: zebrafish ABCB5 (Abcb5) multidrug transporter
# Experiment: qHTS for characterization and localization of zebrafish homologs of the human ABCB1 multidrug transporter: ABCB5 transfected cells
# Details: CellTiter-Glo luminescence viability, 72 h; series mostly up to 46.1 µM
# From the text: The zebrafish has emerged as a potential model to study the blood-brain barrier (BBB) given its similarities with mammalian systems. However, little information has been available with regard to homologous ATP-binding cassette transporters expressed at the zebrafish BBB. Two transporters that are highly expressed at the human BBB are P-glycoprotein (P-gp, encoded by the ABCB1 gene) and ABCG2 (encoded by the ABCG2 gene). In this study, we focus on characterization of P-gp homologs in the zebrafish, which has two genes that are homologous to human ABCB1 - abcb4 and abcb5. We generated stably-transfected cell lines to determine their substrate specificities. […] Zebrafish abcb4 also colocalized with claudin 5 expression in brain endothelial cells.
# A high-throughput screen was performed as previously described on empty vector transfected cells, P-gp-overexpressing MDR-19 cells and cells transfected with full-length zebrafish abcb4 (ZF Abcb4) or abcb5 (ZF Abcb5). Briefly, cells were plated into 1536-well plates at a density of 500 cells/well in 5 uL media. P-gp substrate compounds (approximately 90) selected from our previous study were then added at varying concentrations using a 1536-head pin tool (Kalypsis, San Diego, CA) and plates were incubated at 37C in 5% CO2 for 72 h. CellTiter-Glo reagent (Promega) was dispensed into the wells, incubated for 5 min and luminescence was read on a ViewLux instrument (Perkin-Elmer).
# Cytotoxic compounds were defined as those that yielded a curve class of -1.1, -1.2, -2.1, -2.2, -2.3, or -2.4, a maximum response of >50% and an AC50 of < 10 uM. All compounds from screening analysis were tested in Vector (empty vector control), MDR-19 (P-gp overexpressing), zebrafish abcb4 (ZF Abcb4) and abcb5 (ZF Abcb5) expression cell lines.
# 1. Tobie D Lee, Olivia W Lee, Kyle R Brimacombe, Lu Chen, Rajarshi Guha, Sabrina Lusvarghi, Bethilehem G Tebase, Carleen Klumpp-Thomas, Robert W Robey, Suresh V Ambudkar, Min Shen, Michael M Gottesman, Matthew D Hall. A High-Throughput Screen of a Library of Therapeutics Identifies Cytotoxic Substrates of P-glycoprotein. Mol Pharmacol. 2019, Nov;96(5):629-640.
SMILES,Potency,"activity, negative = inhibition"
COc1cc2c(NC3CCN(C(C)C)CC3)nc(N3CCCN(C)CC3)nc2cc1OCCOCCN(C)C,inactive,–
CC[n+]1c(-c2ccccc2)c2cc(N)ccc2c2ccc(N)cc21,11.8 µM (active),–
CC(NCc1ccc2c(c1)nc(NC(=O)c1ccc(-c3cn[nH]c3)s1)n2CC(C)(C)O)C(C)(C)C (stereo not given),3.72 µM (active),–
CC1(C)CC(NC(=O)C(=O)Nc2ccc(Br)cc2)CC(C)(C)N1,inactive,–
CCCC(C=O)NC(=O)C(CC(C)C)NC(=O)C(CC(C)C)NC(=O)OCc1ccccc1 (stereo not drawn) (Cbz-Leu-Leu-[Nva]-aldehyde; configuration not given here),1.87 µM (active),–
CCc1cccc(CC)c1NC(=O)N1Cc2[nH]nc(NC(=O)c3ccc(N4CCN(C)CC4)cc3)c2C1,inactive,–
Cc1[nH]c2ccccc2c1CCNCc1ccc(/C=C/C(=O)NO)cc1,0.59 µM (active),–
N=C(N)c1ccc(OCCCCCOc2ccc(C(=N)N)cc2)cc1,13.2 µM (active),–
COc1cc2c(NC3CCN(C(C)C)CC3)nc(N3CCCN(C)CC3)nc2cc1OCCCN1CCCC1,inactive,–
CN(C)C1CCN(C(=O)c2ccc(NC(=O)Nc3nc(N4CCOCC4)nc(N4CCOCC4)n3)cc2)CC1,4.69 µM (active),–
CCS(=O)(=O)c1cccc(-c2cc(C(=O)NC3CCN(C)CC3)c(C)c3[nH]c4ncc(C)cc4c23)c1,inactive,–
CCCCc1nc2cc(C=CC(=O)NO)ccc2n1CCN(CC)CC,7.43 µM (active),–
Cc1cc(N)c2ccccc2[n+]1CCCCCCCCCC[n+]1c(C)cc(N)c2ccccc21,8.33 µM (active),–
CC(=O)C1(O)Cc2c(O)c3c(c(O)c2C(OC2CC(N)C(O)C(C)O2)C1)C(=O)c1c(O)cccc1C3=O (stereo not given),0.059 µM (active),–
COc1cc2ncn(-c3cc(OCc4ccccc4C(F)(F)F)c(C(N)=O)s3)c2cc1OC,6.79 µM (active),–
NC(=O)Nc1cc(-c2ccc(CN3CCOCC3)c(F)c2)sc1C(=O)N[C@H]1CCCNC1,1.48 µM (active),–
Cc1cc(Nc2cc(NC(=O)c3c(Cl)cccc3Cl)ccn2)nc(N)n1,7.43 µM (active),–
Oc1ccc(-c2ccc(-c3cc(Nc4cccc(CNC5CC5)c4)n[nH]3)cc2)c(O)c1,5.26 µM (active),–
C/C=C1/NC(=O)C2CSSCCC=CC(CC(=O)NC(C(C)C)C(=O)N2)OC(=O)C(C(C)C)NC1=O (stereo not given),2.09 µM (active),–
C[C@@H](Oc1cc(-n2cnc3ccc(CN4CCN(C)CC4)cc32)sc1C(N)=O)c1ccccc1C(F)(F)F,4.18 µM (active),–

SMILES,Potency,"activity, negative = inhibition"
C#Cc1cccc(Nc2ncnc3cc(OC)c(OCCCCCCC(=O)NO)cc23)c1,8.33 µM (active),–
CCN(CC)Cc1ccc(C(=O)N(CCc2ccccc2OC)[C@@H]2CCNC2)cc1,inactive,–
C=CCNC1=C2CC(C)CC(OC)C(O)C(C)/C=C(\C)C(OC(N)=O)C(OC)/C=C/C=C(\C)C(=O)NC(=CC1=O)C2=O (stereo not given),11.8 µM (active),–
COc1cc(N2CCC(O)CC2)ccc1Nc1nc(Nc2ccccc2S(=O)(=O)C(C)C)c2[nH]cnc2n1,inactive,–
Cc1ccc(-c2ncn(-c3ccc(Nc4nccc(-c5cccc(N6CCOCC6)c5)n4)cc3)n2)cn1,5.9 µM (active),–
CC[C@@H]1C(=O)N(C)c2cnc(Nc3ccc(C(=O)NC4CCC(N5CCN(CC6CC6)CC5)CC4)cc3OC)nc2N1C(C)C (stereo not given in full),1.32 µM (active),–
CC(C)C[C@H](NC(=O)[C@H](CCc1ccccc1)NC(=O)CN1CCOCC1)C(=O)N[C@@H](Cc1ccccc1)C(=O)N[C@@H](CC(C)C)C(=O)[C@@]1(C)CO1,0.166 µM (active),–
NC(=O)Nc1cc(-c2cccc(F)c2)sc1C(=O)N[C@H]1CCCNC1,0.662 µM (active),–
CC(C)C[C@H](NC(=O)[C@@H](NC(=O)c1cccc(-c2ccccc2)n1)[C@@H](C)O)B(O)O,0.118 µM (active),–
Cc1ccc(C(=O)N(CCCN)[C@@H](c2oc3cc(Cl)ccc3c(=O)c2Cc2ccccc2)C(C)C)cc1,23.5 µM (active),–
CCn1nnc2c(N3CCOCC3)nc(-c3ccc(NC(=O)Nc4ccc(C(=O)N5CCN(C)CC5)cc4)cc3)nc21,1.87 µM (active),–
CC(=O)O[C@@H]1C[C@H](O)[C@@]23CO[C@@H](O)C1(C)[C@@H]2C[C@@H](O)[C@]1(C)[C@@H]3C(=O)[C@H](OC(C)=O)[C@@]2(C)[C@H](c3ccoc3)C[C@H]3O[C@]321,1.05 µM (active),–
Cc1ccc(C(=O)N(CCCN)C(c2nc3cc(Cl)ccc3c(=O)n2Cc2ccccc2)C(C)C)cc1 (stereo not given),23.5 µM (active),–
C=C1CO[C@@]2(O[C@H]3CC4C5CC=C6C[C@@H](O)C[C@@H](O[C@@H]7OC[C@H](O)[C@H](O[C@@H]8OC[C@@H](O)[C@H](O)[C@H]8O)[C@H]7O[C@@H]7O[C@@H](C)[C@H](OC(C)=O)[C@@H](OC(C)=O)[C@H]7OC(C)=O)[C@]6(C)C5CC[C@]4(C)[C@@H]3[C@@H]2C)[C@@H](O)[C@H]1OC1OC(C)C(O)C(O)C1O (stereo not given in full),–,3.83% [at 8.96 µM]
C[C@@H]1O[C@@H](O[C@H]2[C@@H](OC(=O)[C@]34CCC(C)(C)CC3C3=CCC5[C@@]6(C)C[C@H](O)[C@H](O[C@@H]7O[C@H](CO)[C@@H](O)[C@H](O)[C@H]7O[C@@H]7OC[C@@H](O)[C@H](O)[C@H]7O)[C@@](C)(C(=O)O)C6CC[C@@]5(C)[C@]3(C)CC4)OC[C@H](O)[C@@H]2O)[C@H](O)[C@H](O)[C@H]1O[C@@H]1OC[C@@H](O)[C@H](O)[C@H]1O (stereo not given in full),–,-6.88% [at 8.96 µM]
C#CCN(Cc1cc2c(=O)n(C)c(CN3CCN(C)CC3)nc2cc1Cl)c1ccc(C(=O)NCc2cccnc2)cc1,inactive,–
CC(C)C[C@@H](C=O)NC(=O)[C@H](CC(C)C)NC(=O)[C@H](CC(C)C)NC(=O)OCc1ccccc1 (Cbz-Leu-Leu-Leu-aldehyde),1.18 µM (active),–
COCCn1c2c([n+](Cc3cnccn3)c1C)C(=O)c1ccccc1C2=O,0.0935 µM (active),–
CN(C)c1ccc(C(=C2C=CC(=[N+](C)C)C=C2)c2ccc(N(C)C)cc2)cc1,0.935 µM (active),–
CN(C)CCN(C)C(=O)c1ccc(NC(=O)Nc2ccc(-c3nc(N4CCOCC4)c4ccn(CC(F)(F)F)c4n3)cc2)cc1,2.35 µM (active),–
